Results from PubChem BioAssay (NCI).
About 83,000 compounds went through this panel and 20% of them were active in at least one assay; those are over-represented in the sample as a whole.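 Values shown are percent growth following 48 h exposure of cells in 96-well plates to a single concentration of compound; below 10 was considered active.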 Unmarked numbers belong to inactive results. Calls of active or inactive are those of the source.

What follows are molecules tested on OVCAR-3 ovarian (assay: NCI-60 one-dose screen, 48 h (100 = growth as untreated, 0 = no growth, -100 = all killed)). Conditions: 10 µM unless noted.
Procedure: Growth inhibition of the OVCAR-3 human tumor cell line is measured as a screen for anti-cancer activity. Cells are grown in 96 well plates and exposed to the test compound for 48 hours. Compounds are tested at a single concentration, which is 10^-5 M for most compounds. The reported endpoint is percent growth (GI% or GIPRCNT), where numbers from 0 - 100% represent growth inhibition, and numbers from -100% - 0 represent cell death. For example, a value of 40 represents 60% growth inhibition. A value of 0 means no net growth occurred over the course of the experiment. A value of -40 indicates 40% of cells at the beginning of the experiment died by the end of the experiment. A value of -100 means all cells are dead at the end of the experiment.
NCI-60 Human Tumor Cell Lines Screen was performed using the standard one-dose NCI protocol, which is described in more detail at https://dtp.cancer.gov/discovery_development/nci-60/default.htm.
Compounds with GIPRCNT values below 10 were considered active. Activity score was based on GIPRCNT using the following formula: […]
Score is 0 for GIPRCNT values of 100 or above, 50 for GIPRCNT values of 0, and 100 for GIPRCNT values of -100.

| Compound | growth |
| --- | --- |
| Cc1ccc(/C=N\NC(=O)c2[nH]c3ccc(F)cc3c2-c2ccccc2)cc1 | -32.3% (active) |
| Oc1ccc(-c2nc3ccc4[nH]ncc4c3c3c2CCCC3)c2cccnc12 | 18.3% |
| Cc1ccc(-c2nc(N3CCN(C(=O)c4ccc(OC(F)(F)F)cc4)CC3)c3ccccc3n2)cc1 | 93.9% |
| Cc1[nH]c(C(=O)Nc2ccc(C(=O)NCCN)cc2OC(C)C)c(Cl)c1Cl | -6.76% (active) |
| COc1ccc(C(=O)COC(=O)[C@H](C[Se][Se]C[C@H](NC(=O)c2ccc(Br)cc2F)C(=O)OCC(=O)c2ccc(OC)cc2)NC(=O)c2ccc(Br)cc2F)cc1 | -86.3% (active) |
| COc1cc2cc(Oc3ccc(NC(=O)Nc4ccc(F)c(C(F)(F)F)c4)cc3)c(C)nc2cc1OCCN1CCOCC1 | 13% |
| CNCCCNc1nc2ccccc2c2c(=O)c3cc(OC)ccc3sc12 | 75.7% |
| O=CN1N=C(c2ccc(Nc3ccnc4cc(Cl)ccc34)cc2)CC1c1ccccc1 (stereo not given) | 14.6% |
| Cc1cccc2c3c(sc12)C(c1ccc(F)cc1)C(C#N)=C(N)O3 (stereo not given) | 3.36% (active) |
| CNc1nc2c(s1)C(c1cccc(F)c1)CC(=O)N2 (stereo not given) | 99.1% |
| COc1ccc(-c2[nH]ncc2-c2cc3c(c(OC)c2)OCC(=O)N3)cc1 | -4.58% (active) |
| CCCCn1c(=O)c(-c2cc(-c3ccc(Cl)cc3)nc(-c3ccc(Cl)cc3)c2)cc2ccc(Cl)cc21 | 112% |
| O=C(O)c1cn(C2CC2)c2cc(N3CCN(C(=O)Nc4nc(-c5ccc(Cl)cc5)cs4)CC3)c(F)cc2c1=O | 5.86% (active) |
| Cc1ncc(C(=O)Nc2ccc(CN3CCN(C)CC3)c(C(F)(F)F)c2)cc1C#Cc1ccc(N)nc1 | 18.6% |
| CCOC(=O)c1nc(Nc2ccc(C(C)=O)cc2)sc1C | 105% |
| COc1ccc2nc(NCCCNCCO)c3sc4ccc(F)cc4c(=O)c3c2c1 | -64.6% (active) |
| O=C(CCCCCCSc1nc(-c2ccccc2)cc(-c2ccccc2)n1)NO | 40% |
| CC(C)n1cnc2c(Nc3cccc(Cl)c3)nc(N[C@H]3CCCC[C@@H]3N)nc21 | 61.2% |
| CCCCOc1ccc(/C=N/NC(N)=S)cc1 | 63.2% |
| CCC(C)(c1cc(C(C)(C)C)c(O)c(C(C)(C)C)c1)c1cc(C(C)(C)C)c(O)c(C(C)(C)C)c1 | 109% |

| Compound | growth |
| --- | --- |
| CN1C(=O)CNC(=O)[C@H](NC(=O)c2nc3ccccc3cc2O)CSSC[C@H]1C(=O)NCCc1nc2ccccc2cc1O | 19.5% |
| NCCCNc1nc2ccccc2c2c(=O)c3cc(F)cc(Cl)c3sc12 | 102% |
| Cc1c(C(=O)N[C@@H](Cc2ccccc2)C(=O)C(=O)NCc2ccc(F)cc2)[nH]c2ccccc2c1=O | 102% |
| Cc1cc2nc3cc(C)c(N)cc3[n+](-c3ccccc3)c2cc1N | 26.2% |
| Clc1ccc(C(/C=C/c2sc(Cl)nc2Cl)=N/Nc2cc(Cl)cc(Cl)c2)cc1 | 103% |
| CCc1cccc2c1S/C(=C/c1ccc(OC)cc1)C2=O | 23.8% |
| CCOC(=O)Nc1ccc(-c2nc(-c3cccc(OC)c3)c(-c3ccnc(Br)c3)[nH]2)cc1 | 33.3% |
| Cc1cccc2c3c(sc12)C(c1ccc(Cl)cc1)C(C#N)=C(/N=C/c1ccc(Cl)cc1)O3 (stereo not given) | -2.5% (active) |
| COc1cc(/C=C2\C(=O)Nc3ccc(Br)cc32)cc(OC)c1OC | 60.3% |
| COc1cc(Nc2cn[nH]c2-c2ccc(Cl)cc2)cc(OC)c1OC | 32.1% |
| CCN1C(=O)N(CC)C2Nn3c(s/c(=C\c4ccc([N+](=O)[O-])cc4)c3=O)=NC21 (stereo not given) | 11.6% |
| O=C1CCC/C=C\C[C@H]2C=CC(=O)/C2=C/C[C@H](CCc2cccc(C(F)(F)F)c2)O1 | -65.8% (active) |
| CCCCNC(=O)Oc1ccc(/C(=C(\C)c2ccc(Cl)cc2)c2ccc(OCCN(CC)CC)cc2)cc1 | 69.1% |
| O=c1ccc(N=Nc2ccccc2)ccc1Cl | 23.7% |
| COc1ccc(-n2c(N)c(-c3nc4ccccc4[nH]3)cc(C#N)c2=O)cc1 | 107% |
| COc1cccc2c(=O)c3c(sc12)c(NCCCN)nc1ccccc13 | 39.1% |
| CCOC(=O)c1[nH]c(C)c(C(=O)OCc2ccccc2C#N)c1C | 62.5% |
| CCOC(=O)NCCc1ccccc1 | 116% |
| CCOC(=O)C1=C(N)Oc2c(sc3c(C)cccc23)C1c1ccc(F)cc1 (stereo not given) | -32.9% (active) |
| COc1ccc(/C=C/c2c(C(=O)/C=C/c3ccc(C(F)(F)F)cc3)c(C)nc3ccccc23)cc1 | -71% (active) |
